Results with a measured potency or affinity are listed apart. Activity calls are given as the source filed them.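 The calls were made as follows: active = falling luciferase signal whose fitted half-maximal concentration is at most twice the top tested dose; inconclusive = flat inhibition between 30 and 70% or a poor curve fit; inactive = the rest.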
Experiment: off-target signal loss in HeLa-CEM21 co-culture – HeLa F-luc CTL cells, cherry-picked, counter-screen for HIV-1 Env fusion inhibitor project, dose response (AID 652040);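 also: 0% = median of neutral control wells and -100% = doxycycline 40 µg/mL wells; more negative values mean stronger loss of luciferase signal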
Settings: HeLa-F-luc CTL cells with CEM21, firefly luciferase counterscreen; series mostly up to 35 µM; activity change, negative = inhibition: at the top concentration

SMILES | activity change, negative = inhibition
CC(=O)OC1c2ccccc2C(=O)N1c1ccccc1C (stereo not given) | 9.79% (inactive)
C[C@@H]1CN([C@H](C)CO)C(=O)c2cccc(NC(=O)c3ccncc3)c2O[C@@H]1CN(C)Cc1ccc(C(=O)O)cc1 | 5.66% (inactive)
CCCCCn1c(C(C)NC(=O)CCC)nc2ccccc21 (stereo not given) | 26.1% (inactive)
CC1CCCCN1S(=O)(=O)c1ccc(C(=O)Nc2nnc(-c3cccs3)o2)cc1 (stereo not given) | -5.3% (inactive)
CC(CCc1ccco1)NC(=O)CCc1nnc2ccc(NCc3ccccc3Cl)nn12 (stereo not given) | 55.1% (inactive)
COc1ccccc1OCC(=O)c1[nH]c(C)c(C(C)=O)c1C | -10% (inactive)
Cn1c(CN2CCCCC2)nc2cc(NC(=O)c3ccc(Cl)cc3)ccc21 | 11.5% (inactive)
CCN(CCn1cccn1)C(=O)CC1C(=O)NCCN1CCc1ccccc1 (stereo not given) | 29.3% (inactive)
COc1ccccc1-c1c(-c2ccc(O)cc2O)n[nH]c1C(F)(F)F | 13% (inactive)
O=C1COc2ccc(-c3csc(=Nc4ccc(OC(F)F)cc4)n3CC3CCCO3)cc2N1 (stereo not given) | 6.16% (inactive)
CCCCOc1ccc(S(=O)(=O)Nc2cccnc2)cc1 | 4.95% (inactive)
O=C(Nc1ccc(CN2CCOCC2)cc1)c1ccc(-c2cccc(Cl)c2)o1 | 77.5% (inactive)
COc1ccc(NC(=O)CN2CCC(C(N)=O)(N3CCCCC3)CC2)cc1 | -14.4% (inactive)
Cc1cc2ncn(S(=O)(=O)N3CCCCC3)c2cc1C | 3.5% (inactive)
O=C(COC(=O)c1cccc(S(=O)(=O)N2CCOCC2)c1)NCc1ccccc1 | 5.14% (inactive)
NC(=S)c1ccc(OCCCc2ccccc2)cc1 | 6.29% (inactive)
Cc1onc(-c2ccccc2)c1C(=O)NC(=S)NNC(=O)c1ccc(O)cc1 | -0.417% (inactive)
Cc1nn(C)c(C)c1CN(C)S(=O)(=O)c1ccc2ccccc2c1 | -4.39% (inactive)
Nc1ccn([C@@H]2O[C@H](C(=O)NCc3ccc4c(c3)OCO4)[C@@H](O)[C@H]2O)c(=O)n1 | 25.8% (inactive)
C=CC[n+]1c(-c2ccc(OC)c(OC)c2)csc1NNC(=O)Nc1ccccc1 | 22.1% (inactive)

From PubChem BioAssay AID652040 (Broad Institute, 2013)
